Measured values published in the supplement of paper PMC10849652.
Targets with a hit are over-represented here; the source holds about 8,800 in all. About 0.5% of all pairs of compound and target were hits. Unmarked numbers belong to inactive results.

Columns and labels:
Experiment in all cases: log2 fold change, soluble protein after heating vs DMSO (PISA); higher = thermal stabilisation; K562 lysate, 10 uM; active = over 0.2 and 3.5 SD of the protein, either way, in both replicates (recomputed)
nilotinib = compound: Cc1cn(-c2cc(NC(=O)c3ccc(C)c(Nc4nccc(-c5cccnc5)n4)c3)cc(C(F)(F)F)c2)cn1 [nilotinib]
Outline: (§1)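 Values give the log-two fold change in thermal stability against solvent controls, from duplicates. Crude K562 extract at 1 mg/mL protein, made by dounce homogenisation in PBS pH 7.4 with 1 mM MgCl2, was treated with 10 μM compound for 30 min. After 3 min heating across 48°C-58°C, aliquots were pooled, adjusted to 0.5% NP-40 at 4°C and centrifuged at 21,000xg for 90 min. The supernatant was measured by TMTpro 16plex LC-MS/MS with channel sums equalised.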

[1] = compound: Cc1nc(Nc2n[nH]c3c2CN(C(=O)N[C@H](CN(C)C)c2ccccc2)C3(C)C)c2sccc2n1
Outline: as §1

dasatinib = compound: Cc1nc(Nc2ncc(C(=O)Nc3c(C)cccc3Cl)s2)cc(N2CCN(CCO)CC2)n1 [dasatinib]
Outline: as §1

[2] = compound: Cc1ncc(-c2ccnc(Nc3ccc(S(C)(=O)=O)cc3)n2)n1C(C)C
Outline: as §1

[3] = compound: Cn1cc(-c2ccc3c(c2)CCN3C(=O)Cc2cccc(C(F)(F)F)c2)c2c(N)ncnc21
Outline: as §1

quisinostat = compound: Cn1cc(CNCC2CCN(c3ncc(C(=O)NO)cn3)CC2)c2ccccc21 [quisinostat]
Outline: as §1

tipifarnib = compound: Cn1cncc1[C@@](N)(c1ccc(Cl)cc1)c1ccc2c(c1)c(-c1cccc(Cl)c1)cc(=O)n2C [tipifarnib]
Outline: as §1

[4] = compound: NC(=O)Nc1cc(-c2cccc(F)c2)sc1C(=O)N[C@H]1CCCNC1
Outline: as §1

[5] = compound: NC1(c2ccc(-c3nc4ccn5c(=O)[nH]nc5c4cc3-c3ccccc3)cc2)CCC1
Outline: as §1

[6] = compound: NCC(=O)Nc1ccc(-n2nc(C(F)(F)F)cc2-c2ccc3c(ccc4ccccc43)c2)cc1
Outline: as §1

vorinostat = compound: O=C(CCCCCCC(=O)Nc1ccccc1)NO [vorinostat]
Outline: as §1

silmitasertib = compound: O=C(O)c1ccc2c(c1)nc(Nc1cccc(Cl)c1)c1ccncc12 [silmitasertib]
Outline: as §1

[7] = compound: O=C1NC(=O)C(c2cnc3ccccn23)=C1c1cn2c3c(cc(F)cc13)CN(C(=O)N1CCCCC1)CC2
Outline: as §1

entospletinib = compound: c1cn2cc(-c3ccc4cn[nH]c4c3)nc(Nc3ccc(N4CCOCC4)cc3)c2n1 [entospletinib]
Outline: as §1

[8] = compound: NC(=O)c1cnc(N[C@@H]2CCCC[C@@H]2N)nc1Nc1cccc(-n2nccn2)c1
Outline: as §1

Chain of UniProt Q9NQS1 (Q9NQS1 whole entry, looked up): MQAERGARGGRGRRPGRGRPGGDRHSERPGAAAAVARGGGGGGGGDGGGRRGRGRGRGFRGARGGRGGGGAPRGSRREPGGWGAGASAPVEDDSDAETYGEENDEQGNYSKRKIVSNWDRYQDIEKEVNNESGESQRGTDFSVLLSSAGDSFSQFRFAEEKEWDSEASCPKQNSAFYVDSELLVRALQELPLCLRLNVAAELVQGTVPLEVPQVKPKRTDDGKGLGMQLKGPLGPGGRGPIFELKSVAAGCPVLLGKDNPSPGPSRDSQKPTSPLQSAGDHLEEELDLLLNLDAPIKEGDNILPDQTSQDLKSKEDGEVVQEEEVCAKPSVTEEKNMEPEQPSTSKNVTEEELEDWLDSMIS
Chain of UniProt Q9C0D2 (Q9C0D2 whole entry, looked up): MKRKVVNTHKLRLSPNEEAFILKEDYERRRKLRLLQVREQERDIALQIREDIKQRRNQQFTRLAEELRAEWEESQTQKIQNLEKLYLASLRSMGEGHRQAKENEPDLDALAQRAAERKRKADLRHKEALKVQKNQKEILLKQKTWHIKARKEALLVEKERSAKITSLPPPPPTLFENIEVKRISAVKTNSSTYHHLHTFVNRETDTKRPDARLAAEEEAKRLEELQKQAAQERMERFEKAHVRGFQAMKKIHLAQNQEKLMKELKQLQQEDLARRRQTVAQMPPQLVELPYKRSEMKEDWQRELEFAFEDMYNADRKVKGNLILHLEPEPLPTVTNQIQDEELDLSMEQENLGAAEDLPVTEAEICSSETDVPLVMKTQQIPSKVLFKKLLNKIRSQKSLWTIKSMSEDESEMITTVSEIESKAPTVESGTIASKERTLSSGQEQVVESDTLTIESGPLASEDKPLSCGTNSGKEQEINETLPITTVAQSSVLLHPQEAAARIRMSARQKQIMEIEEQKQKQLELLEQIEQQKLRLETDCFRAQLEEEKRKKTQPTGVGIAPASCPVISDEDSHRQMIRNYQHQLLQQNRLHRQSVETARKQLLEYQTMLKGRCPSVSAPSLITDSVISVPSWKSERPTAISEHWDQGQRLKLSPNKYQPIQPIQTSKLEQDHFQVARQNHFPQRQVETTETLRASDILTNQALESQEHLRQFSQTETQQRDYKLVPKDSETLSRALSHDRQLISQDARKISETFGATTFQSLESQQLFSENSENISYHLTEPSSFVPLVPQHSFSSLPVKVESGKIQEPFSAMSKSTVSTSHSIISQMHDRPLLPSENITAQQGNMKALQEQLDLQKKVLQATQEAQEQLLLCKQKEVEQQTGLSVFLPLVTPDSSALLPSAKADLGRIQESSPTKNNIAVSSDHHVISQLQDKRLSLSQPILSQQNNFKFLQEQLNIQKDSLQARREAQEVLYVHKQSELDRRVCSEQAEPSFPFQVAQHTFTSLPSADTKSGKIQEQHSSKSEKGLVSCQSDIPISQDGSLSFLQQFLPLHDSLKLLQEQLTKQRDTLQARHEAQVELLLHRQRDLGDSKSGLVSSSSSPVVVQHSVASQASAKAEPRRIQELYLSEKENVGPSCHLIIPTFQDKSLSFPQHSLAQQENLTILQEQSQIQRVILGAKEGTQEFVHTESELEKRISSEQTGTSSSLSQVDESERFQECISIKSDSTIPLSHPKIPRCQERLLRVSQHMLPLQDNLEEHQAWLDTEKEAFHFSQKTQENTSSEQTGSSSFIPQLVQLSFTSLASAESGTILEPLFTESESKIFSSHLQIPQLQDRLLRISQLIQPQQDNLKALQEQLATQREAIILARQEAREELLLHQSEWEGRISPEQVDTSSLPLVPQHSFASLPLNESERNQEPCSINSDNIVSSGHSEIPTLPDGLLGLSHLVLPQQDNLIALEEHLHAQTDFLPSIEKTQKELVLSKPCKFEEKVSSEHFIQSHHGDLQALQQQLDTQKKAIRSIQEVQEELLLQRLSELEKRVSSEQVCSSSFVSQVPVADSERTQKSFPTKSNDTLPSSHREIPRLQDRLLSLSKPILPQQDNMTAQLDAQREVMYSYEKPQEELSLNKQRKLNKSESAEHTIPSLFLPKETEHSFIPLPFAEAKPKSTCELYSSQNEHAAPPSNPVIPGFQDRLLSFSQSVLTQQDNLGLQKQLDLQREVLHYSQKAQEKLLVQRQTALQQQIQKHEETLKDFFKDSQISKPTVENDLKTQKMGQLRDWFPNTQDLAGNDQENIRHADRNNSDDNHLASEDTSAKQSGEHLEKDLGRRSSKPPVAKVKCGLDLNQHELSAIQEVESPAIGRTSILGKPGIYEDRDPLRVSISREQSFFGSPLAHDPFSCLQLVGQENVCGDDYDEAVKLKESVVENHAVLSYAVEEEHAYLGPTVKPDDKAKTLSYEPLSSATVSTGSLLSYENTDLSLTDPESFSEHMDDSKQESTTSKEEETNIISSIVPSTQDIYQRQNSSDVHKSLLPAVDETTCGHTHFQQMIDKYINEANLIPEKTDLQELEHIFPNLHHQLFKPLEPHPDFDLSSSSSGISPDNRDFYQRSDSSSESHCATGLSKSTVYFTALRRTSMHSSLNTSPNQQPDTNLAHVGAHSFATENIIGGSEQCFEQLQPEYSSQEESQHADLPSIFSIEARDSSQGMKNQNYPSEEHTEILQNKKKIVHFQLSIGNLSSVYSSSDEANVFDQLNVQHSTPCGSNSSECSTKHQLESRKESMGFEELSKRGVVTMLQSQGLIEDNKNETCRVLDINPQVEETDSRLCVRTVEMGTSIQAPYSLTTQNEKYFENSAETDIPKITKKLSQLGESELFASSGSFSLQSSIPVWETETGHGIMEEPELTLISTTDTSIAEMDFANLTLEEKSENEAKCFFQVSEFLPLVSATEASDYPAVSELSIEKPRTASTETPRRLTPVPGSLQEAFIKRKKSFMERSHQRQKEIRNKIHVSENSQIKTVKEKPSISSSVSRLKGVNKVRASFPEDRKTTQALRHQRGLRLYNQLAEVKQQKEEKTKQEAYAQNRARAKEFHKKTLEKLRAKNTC
Chain of UniProt Q7Z4R8 (Q7Z4R8 whole entry, looked up): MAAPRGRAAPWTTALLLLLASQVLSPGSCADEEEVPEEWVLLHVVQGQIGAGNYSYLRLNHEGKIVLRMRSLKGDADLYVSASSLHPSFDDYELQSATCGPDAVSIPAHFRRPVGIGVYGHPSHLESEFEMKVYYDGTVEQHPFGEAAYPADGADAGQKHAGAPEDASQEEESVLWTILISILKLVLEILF
Chain of UniProt Q7Z7K6 (Q7Z7K6 whole entry, looked up): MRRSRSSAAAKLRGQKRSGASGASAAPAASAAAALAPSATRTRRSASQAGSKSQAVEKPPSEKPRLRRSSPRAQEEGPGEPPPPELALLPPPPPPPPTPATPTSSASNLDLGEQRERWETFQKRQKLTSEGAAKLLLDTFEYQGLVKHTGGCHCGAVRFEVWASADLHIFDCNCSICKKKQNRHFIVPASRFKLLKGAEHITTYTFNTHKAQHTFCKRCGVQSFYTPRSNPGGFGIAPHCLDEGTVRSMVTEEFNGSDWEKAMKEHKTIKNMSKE
Chain of UniProt Q96LT7 (Q96LT7 whole entry, looked up): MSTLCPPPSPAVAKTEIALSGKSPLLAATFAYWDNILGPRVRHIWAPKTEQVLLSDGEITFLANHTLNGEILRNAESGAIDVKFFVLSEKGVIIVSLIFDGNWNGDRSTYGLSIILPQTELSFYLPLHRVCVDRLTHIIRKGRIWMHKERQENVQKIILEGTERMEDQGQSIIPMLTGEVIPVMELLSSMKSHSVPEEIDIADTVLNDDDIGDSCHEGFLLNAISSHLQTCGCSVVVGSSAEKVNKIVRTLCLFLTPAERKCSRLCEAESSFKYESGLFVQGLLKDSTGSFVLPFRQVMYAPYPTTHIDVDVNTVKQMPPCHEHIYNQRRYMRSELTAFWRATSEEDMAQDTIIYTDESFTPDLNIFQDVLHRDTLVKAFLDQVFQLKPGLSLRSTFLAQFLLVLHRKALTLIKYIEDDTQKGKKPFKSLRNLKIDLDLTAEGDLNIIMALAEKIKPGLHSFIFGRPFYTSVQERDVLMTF
Chain of UniProt Q15834 (Q15834 whole entry, looked up): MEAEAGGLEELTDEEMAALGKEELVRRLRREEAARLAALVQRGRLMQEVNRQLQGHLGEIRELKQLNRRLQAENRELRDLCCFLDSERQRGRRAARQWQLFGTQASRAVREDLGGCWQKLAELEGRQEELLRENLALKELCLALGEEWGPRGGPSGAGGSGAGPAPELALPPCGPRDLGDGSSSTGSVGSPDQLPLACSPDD
Chain of UniProt P20248 (P20248 whole entry, looked up): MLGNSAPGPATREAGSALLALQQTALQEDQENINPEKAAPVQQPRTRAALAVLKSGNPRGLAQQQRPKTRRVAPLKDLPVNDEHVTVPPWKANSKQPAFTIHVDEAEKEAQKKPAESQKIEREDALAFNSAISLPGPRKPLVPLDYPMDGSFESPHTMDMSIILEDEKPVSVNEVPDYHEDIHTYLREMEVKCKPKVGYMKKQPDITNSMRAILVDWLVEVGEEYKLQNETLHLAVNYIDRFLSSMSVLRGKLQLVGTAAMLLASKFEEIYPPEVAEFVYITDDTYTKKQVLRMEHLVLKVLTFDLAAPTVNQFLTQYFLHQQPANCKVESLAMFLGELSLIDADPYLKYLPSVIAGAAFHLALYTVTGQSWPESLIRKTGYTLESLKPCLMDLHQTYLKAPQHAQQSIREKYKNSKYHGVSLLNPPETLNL
Chain of UniProt Q12981 (Q12981 whole entry, looked up): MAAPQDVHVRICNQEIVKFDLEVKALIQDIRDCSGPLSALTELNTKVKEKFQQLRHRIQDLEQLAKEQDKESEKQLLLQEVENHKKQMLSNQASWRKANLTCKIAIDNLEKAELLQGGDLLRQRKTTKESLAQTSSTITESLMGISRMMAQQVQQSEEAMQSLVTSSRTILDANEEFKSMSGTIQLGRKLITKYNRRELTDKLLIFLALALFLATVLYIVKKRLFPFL
Chain of UniProt Q12983 (Q12983 whole entry, looked up): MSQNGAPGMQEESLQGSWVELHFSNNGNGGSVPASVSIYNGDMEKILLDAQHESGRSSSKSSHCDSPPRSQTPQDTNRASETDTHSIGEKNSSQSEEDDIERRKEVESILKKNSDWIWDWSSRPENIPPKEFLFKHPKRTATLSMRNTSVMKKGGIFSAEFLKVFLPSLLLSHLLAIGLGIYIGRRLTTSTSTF

Target	log2 fold change (nilotinib)	log2 fold change [1]	log2 fold change (dasatinib)	log2 fold change [2]	log2 fold change [3]	log2 fold change (quisinostat)	log2 fold change (tipifarnib)	log2 fold change [4]	log2 fold change [5]	log2 fold change [6]	log2 fold change (vorinostat)	log2 fold change (silmitasertib)	log2 fold change [7]	log2 fold change (entospletinib)	log2 fold change [8]
CEP152 (UniProt O94986)	-0.058	0.108	0.012	-0.014	-0.017	-0.413 (active)	0.02	0.058	0.112	0.025	-0.167	0.039	0.089	-0.04	
C9orf72 (UniProt Q96LT7)	0.017	-0.063	-0.025	0.073	0.001	-0.034	-0.065	-0.03	-0.014		0.919 (active)	-0.045	-0.015	-0.129	0.015
BUD13 (UniProt Q9BRD0)	-0.036	0.111	-0.094	0	0.019	-0.044	0.028	-0.014	-0.019		0.136	0.054	0.036	-0.046	
CDK17 isoform 2 (UniProt Q00537)	0.061	0.117	-0.068	0.096	0.011	-0.069	-0.423	-0.057	0.068	0.01	0.174	0.565 (active)	0.103	-0.162	
BBS7 (UniProt Q8IWZ6)	-0.039	0.065	-0.061	-0.03	0.489 (active)	0.06	-0.133	-0.044	0.14	-0.006	-0.354	0.133	-0.015	-0.007	
C15orf39 (UniProt Q6ZRI6)	0.074	-0.006	-0.059	0.019	0.034	-0.017	-0.015	0.053	0.184		-0.513 (active)	0.008	-0.025	-0.147	
AVEN (UniProt Q9NQS1)	-0.014	0.068	0.01	0.025	-0.08	-0.042	-0.188	0.038	0.154	-0.146	-0.738 (active)	-0.009	0.092	-0.161	
BCAR1 isoform 6 (UniProt P56945)	-0.021	-0.015	0.001	-0.068	0.018	0.021	-0.006	0.016	0.008	0.056	-0.032	0.002	-0.004	-0.083	-0.009
CDK5RAP1 (UniProt Q96SZ6)	-0.007	0.002	0.037	0.019	0.011	0.049	-0.002	-0.004	-0.013	0.011	0.036	-0.07	0.016	0.029	
CDK13 (UniProt Q14004)	-0.081	0	0.004	-0.051	0.005	0.068	0.032	-0.039	0.131	-0.089	-0.088	0.093	-0.012	-0.013	0.033
CDK11A (UniProt Q9UQ88)	-0.007	0.053	-0.016	0.085	-0.001	-0.031	-0.029	0.035	-0.034		-0.329	0.049	-0.012		-0.029
BNIP1 (UniProt Q12981)	-0.004	-0.037	-0.005	-0.028	-0.045	-0.014	-0.046	-0.034	0.057	-0.013	-0.049	0.066	-0.026	-0.051	-0.033
CCNA2 (UniProt P20248)	-0.014	0.064	0.04	0.234 (active)	-0.051	-0.086	-0.015	0.005	-0.021	0.005	0.075	-0.06	-0.026	-0.011	0.063
CDC42EP4 (UniProt Q9H3Q1)	0.061	-0.043	0.039	-0.026	-0.028	-0.045	0.006	-0.02	0.02	0	0.018	-0.074	0.021	0.051	-0.025
BNIP3 (UniProt Q12983)	0.037	-0.077	0.014	-0.002	-0.02	-0.219	0.05	0.061	-0.007		0.066	-0.08	-0.048	-0.031	-0.018
CANX (UniProt D6RHJ3)	-0.055	0.129		0.191			0.126			0.012					-0.103
BCORL1 isoform 3 (UniProt Q5H9F3)			0.039		-0.09	0.035		0.235	-0.091	0.177	-0.004	-0.093	0.213	-0.018	
CAPNS1 (UniProt K7ES78)			-0.027		-0.006	0.247		-0.002	-0.099	-0.234	-0.011	-0.037	0.141		0.053
CENPV (UniProt Q7Z7K6)	1.5 (active)	-0.184		0.816		0.038	0.08	-0.077		0.396			0.039	0.084	
C6orf120 (UniProt Q7Z4R8)			-0.007		0.147				0.041		0.273	-0.075			0.017
C16orf70 (UniProt Q9BSU1)			0.042		-0.091	0.036		-0.005	0.009	-0.013	-0.382 (active)	0.019	-0.015	-0.104	-0.001
CCDC85B (UniProt Q15834)			0.066		-0.034	0.086		0.044	0.188	-0.039	0.088	0.042	-0.077	-0.397	-0.225
ATF7IP2 (UniProt Q5U623)	-0.003	0.008		-0.089		-0.336 (active)	-0.064	0.001	-0.127	0.066	0.027	0.002	-0.048		0.036
BRAF, A0A2R8Y8E0										0.017				-0.082	
CACUL1 (UniProt Q86Y37)			-0.094		0.157	0.025		0.102	-0.028	0.176	-0.543 (active)	0.024	-0.081	-0.056	-0.1
CEP295 isoform 3 (UniProt Q9C0D2)	0.016	0.046		0.006		0.017	0.062	-0.038	0.046		-0.004	0.076	-0.076	0.087	0.14
